# Source: PubChem BioAssay (NCI)
# The panel holds about 83,000 compounds, 20% with a hit somewhere; the sample as a whole holds those more often.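 Negative percent growth values reflect cell death: -40 means 40% of the cells present at the start died, and -100 means all died.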 A number with no mark means an inactive call. Calls of active or inactive are those of the source. The calls were made as follows: active = growth percent below 10; inactive = the rest.
# Test system: HL-60(TB) leukemia
# Assay: NCI-60 one-dose screen, 48 h (100 = growth as untreated, 0 = no growth, -100 = all killed)
# Conditions: 10 µM unless noted
row,SMILES,growth
1,CCOC(=O)c1sc2nc(-c3cccc(OC)c3)nc(N3CCOCC3)c2c1C,101%
2,COc1cc(/C=C/C(=O)N2CCC=CC2=O)cc(OC)c1OC,-13.1% (active)
3,Cc1cc(N/N=C/c2nc(-c3ccccc3)oc2C)c2cc(Br)ccc2n1,80%
4,O=C(Cc1ccccc1)c1ccc(O)c(Cl)c1,-21.1% (active)
5,c1ccc2c(Nc3cccc4ccccc34)cccc2c1,18.9%
6,COc1cc2cc(NCc3ccc(F)cc3)nc(C)c2cc1OC,31.7%
7,Cc1nc2sc(C(=O)Nc3cccc(Cl)c3C)c(N)c2cc1C(=O)/C=C/c1ccccc1,2.75% (active)
8,Cc1ccc2c(c1)n([O-])c1cc(Cl)ccc1[n+]2=O,67.8%
9,COc1nc2ccc(C)cc2cc1-c1nc2c(cnn2-c2ccccc2)c(=O)[nH]1,50.1%
10,O=[N+]([O-])CC(c1ccccc1)c1c[nH]c2ccccc12 (stereo unspecified),7.86% (active)
11,COc1ccccc1S(=O)(=O)Nc1ccc2c3c(cc(-c4cnn(C)c4)nc13)C(=O)N2C,-30.1% (active)
12,CCCCCCCCCCCCCCCCCC(=O)OCCCCCCCCCCCCC,112%
13,COc1cccc(NC(=O)Nc2ccc(Nc3ncnc4[nH]c(C)c(C)c34)cc2)c1,104%
14,CN(C)CCN1C(=O)c2cccc3c(N)ccc(c23)C1=O,-6.78% (active)
15,COc1cc(N2C(=O)[C@H](c3ccccc3)C2c2ccc(SC)cc2)cc(OC)c1OC (stereo partly specified),-45.7% (active)
16,CC(=O)n1nc(C(=O)OC(C)(C)C)c2cc(F)c(F)cc21,103%
